PubChem BioAssay (NCATS)
Inconclusive results are not listed. Activity calls are given as the source filed them. Calls follow the shape of the dose curve; as a rule, active = well fitted curve in the direction sought with a large enough effect; inconclusive = small, poorly fitted or top-dose-only effect, or another doubt; inactive = no such curve, though single readings can be large; an effect the other way counts as inactive or inconclusive.

Tests used:
CASKI = assay: Primary qHTS to identify gynecologic anti-cancer compounds using libraries of approved drugs and bioactive compounds (AID 1345084); conditions: Gynecologic cancer cell panel viability, ATPlite luminescence, 48 h; series mostly up to 57.5 µM; also: nearly all actives have a fitted effect of over 55% in size; also: potency is read from the fitted curve at half-maximal effect
How it was run: (§1)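 Cells, 1,000 per well, plated 16 h, then exposed 48 h at 37 C to compounds. Viability by ATPlite luminescence after 15 min at room temperature.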

Es-2 = assay: as above; conditions: Gynecologic cancer cell panel viability, ATPlite luminescence, 48 h; series mostly up to 57.5 µM
How it was run: as §1

HeLa = assay: as above; conditions: Gynecologic cancer cell panel viability, ATPlite luminescence, 48 h; series mostly up to 57.5 µM
How it was run: as §1

Hek293T = assay: as above; conditions: Gynecologic cancer cell panel viability, ATPlite luminescence, 48 h, control line for the selectivity index; series mostly up to 57.5 µM
How it was run: as §1

JEG-3 = assay: as above; conditions: Gynecologic cancer cell panel viability, ATPlite luminescence, 48 h; series mostly up to 57.5 µM
How it was run: as §1

OV90 = assay: as above; conditions: Gynecologic cancer cell panel viability, ATPlite luminescence, 48 h; series mostly up to 57.5 µM
How it was run: as §1

PA-1 = assay: as above; conditions: Gynecologic cancer cell panel viability, ATPlite luminescence, 48 h; series mostly up to 57.5 µM
How it was run: as §1

Tov-21-G = assay: as above; conditions: Gynecologic cancer cell panel viability, ATPlite luminescence, 48 h; series mostly up to 57.5 µM
How it was run: as §1

Tov112D = assay: as above; conditions: Gynecologic cancer cell panel viability, ATPlite luminescence, 48 h; series mostly up to 57.5 µM
How it was run: as §1

CAOV3 = assay: as above; conditions: Gynecologic cancer cell panel viability, ATPlite luminescence, 48 h; series mostly up to 57.5 µM
How it was run: as §1

SKOV3 = assay: as above; conditions: Gynecologic cancer cell panel viability, ATPlite luminescence, 48 h; series mostly up to 57.5 µM
How it was run: as §1

[1] = Drug repurposing screens with cells derived from glioblastoma tumor samples (AID 1345199); conditions: GBM patient neurospheres viability, ATP luminescence, 48 h; for Potency: tumour line A; also: potency is read from the fitted curve at half-maximal effect; as to all read-outs here: nearly all actives have a fitted effect of over 40% in size
How it was run: (§2)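 Primary testing used CD133+ neurospheres from four GBM patients, seven concentrations, 48 h exposure and ATP-based viability; confirmation added three slower-growing patient lines.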

astro = assay: as above; conditions: viability, ATP luminescence, 48 h; series mostly up to 45.9 µM
How it was run: as §2

[2] = qHTS assay to identify inhibitors of the type 1 interferon - major histocompatibility complex class I in skeletal muscle: Counter screen cell viability and HiBit confirmation (AID 1347412); conditions: iHSKM muscle cells + IFN-b, HiBiT or CellTiter-Glo, 24 h; Potency: HiBiT; Viability, at 45.9 µM (top of the series); also: nearly all actives have a fitted effect of over 60% in size
How it was run: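 Myoblasts (C25cl48, HLA-B HiBiT) seeded in medium without dexamethasone, IFN-b 4 ng/ml added except unstimulated columns; 1 hr later compounds pinned (12-pt 1:3, top 46 uM final). Incubated 24 hrs, lysed 10 min, luminescence measured.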

[3] = at 45.9 µM (top of the series), tumour line B
[4] = at 45.9 µM (top of the series), tumour line D
% is scaled to controls: 0 for no effect and ±100 for the full control effect.

CN1C[C@H](CNC(=O)OCc2ccccc2)C[C@@H]2c3cccc4c3c(cn4C)C[C@H]21
inactive: Potency (CASKI) | Potency (Es-2) | Potency (HeLa) | Potency (Hek293T) | Potency (JEG-3) | Potency (OV90) | Potency (PA-1) | Potency (Tov-21-G) | Potency (Tov112D)

CCCC1CCCCN1 (stereo not drawn)
inactive: Potency (CAOV3) | Potency (CASKI) | Potency (Es-2) | Potency (HeLa) | Potency (OV90) | Potency (PA-1) | Potency (SKOV3) | Potency (Tov-21-G) | Potency (Tov112D) | activity, negative = cell killing [1, 3] -22.5% | activity, negative = cell killing [1, 4] -32.7% | Potency (astro)

CC(C)=CCOc1c2occc2cc2ccc(=O)oc12
active: Potency [1] 17.8 µM
inactive: Potency (CAOV3) | Potency (CASKI) | Potency (Es-2) | Potency (Hek293T) | Potency (JEG-3) | Potency (OV90) | Potency (PA-1) | Potency (Tov-21-G) | Potency (Tov112D) | activity, negative = cell killing [1, 3] -6.14% | activity, negative = cell killing [1, 4] -22.8%

c1ccc(C2CC2)c(OCC2=NCCN2)c1
inactive: Potency (CAOV3) | Potency (CASKI) | Potency (Es-2) | Potency (HeLa) | Potency (Hek293T) | Potency (OV90) | Potency (SKOV3) | Potency (Tov-21-G) | Potency (Tov112D) | activity, negative = cell killing [1, 3] -20.7% | activity, negative = cell killing [1, 4] -19.1% | Potency (astro)
active: Potency [1] 11.2 µM

Fc1ccc(C(OCCN2CCN(CCCc3ccccc3)CC2)c2ccc(F)cc2)cc1
active: Potency (OV90) 22.4 µM | Potency (astro) 22.4 µM

O=[N+]([O-])c1cc([As](=O)(O)O)ccc1O
inactive: Potency (CAOV3) | Potency (CASKI) | Potency (Es-2) | Potency (HeLa) | Potency (Hek293T) | Potency (OV90) | Potency (PA-1) | Potency (SKOV3) | Potency (Tov-21-G) | Potency (Tov112D) | Potency (astro)

C=C1C[C@@H]2[C@H](CC[C@]3(C)C(=O)CC[C@@H]23)[C@@]2(C)C=CC(=O)C=C12
inactive: Potency (CASKI) | Potency (HeLa) | Potency (SKOV3) | Potency (Tov112D)
active: Potency [1] 12.6 µM

Clc1ccc(CCC(Cn2ccnc2)Sc2c(Cl)cccc2Cl)cc1 (stereo not drawn)
active: Potency [1] 1.12 µM
inactive: Potency (CAOV3) | Potency (CASKI) | Potency (Es-2) | Potency (HeLa) | Potency (Tov-21-G) | Potency (Tov112D) | activity, negative = cell killing ([1]; at 21.2 µM (top of the series), tumour line B) -25.1%

c1ccc2c(c1)OCC(C1=NCCN1)O2 (stereo not drawn)
active: Potency (Hek293T) 28.2 µM | Potency (PA-1) 15.8 µM | Potency (Tov-21-G) 15.8 µM | Potency (astro) 15.8 µM
inactive: Potency (JEG-3) | Potency [2]

COC[C@H]1OC(=O)c2coc3c2[C@@]1(C)C1=C(C3=O)C2CCC(=O)[C@@]2(C)C[C@H]1OC(C)=O (stereo partly drawn)
inactive: Potency (CAOV3) | Potency (CASKI) | Potency (Es-2) | Potency (HeLa) | Potency (Hek293T) | Potency (OV90) | Potency (Tov-21-G) | Potency (Tov112D) | Potency [2]

CCOC(=O)C1(c2ccccc2)CCN(CCC(C#N)(c2ccccc2)c2ccccc2)CC1
inactive: Potency (CAOV3) | Potency (CASKI) | Potency (HeLa) | Potency (SKOV3) | Potency (Tov-21-G) | Potency (Tov112D)
